# Measured values as given in PubChem BioAssay AID1159580 (chemical genetic matrix, 2015).
# About 2,000 (36%) of roughly 5,500 compounds were called active. About 18% were inconclusive and are not listed. The list shows a part of the results. Unmarked numbers belong to inactive results. Cut-off read from the data, not from the text of the source: active = normalized growth mostly below about 0.91 (no sharp cut-off); inconclusive = no clear call, values can overlap the other calls; inactive = mostly above about 0.92.
# Assay: chemical genetic growth profiling, strain panel (AID 1159580);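 note: tested at 20 µM; growth read once vehicle control cultures reached saturation at 30 °C; 1 = growth at the plate median or of vehicle wells; lower values mean less growth of the strain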
# Conditions: S. cerevisiae deletion strains, growth OD
smiles,measurement,setting,value
CCCCCCCCCCCCCCCC(=O)OC(CC(=O)O)C[N+](C)(C)C (stereo unspecified),normalized growth,"locus YAL040C, strain CLN3, active compounds read low",1.07
same,normalized growth,"locus YCL061C, strain MRC1 (second series), active compounds read low",0.492 (active)
same,normalized growth,"locus YDR150W, strain NUM1, active compounds read low",0.56 (active)
same,normalized growth,"locus YDR363W, strain ESC2, active compounds read low",0.784 (active)
same,normalized growth,"locus YER002W, strain NOP16, active compounds read low",0.424 (active)
same,normalized growth,"locus YGR229C, strain SMI1, active compounds read low",0.0686 (active)
same,normalized growth,"locus YJR075W, strain HOC1, active compounds read low",0.724 (active)
same,normalized growth,"locus YMR263W, strain SAP30, active compounds read low",0.584 (active)
same,normalized growth,"locus YNL153C, strain GIM3, active compounds read low",0.0876 (active)
same,normalized growth,"locus YNL175C, strain NOP13, active compounds read low",0.0754 (active)
same,normalized growth,"locus YNL197C, strain WHI3, active compounds read low",0.0681 (active)
same,normalized growth,"locus YNL224C, strain SQS1, active compounds read low",0.0761 (active)
same,normalized growth,"locus YNL322C, strain KRE1, active compounds read low",0.354 (active)
same,normalized growth,"locus YOR083W, strain WHI5 (second series), active compounds read low",0.0749 (active)
same,normalized growth,"locus YPL055C, strain LGE1, active compounds read low",0.383 (active)
same,normalized growth,"locus YPL241C, strain CIN2, active compounds read low",0.976
